Data reported in PubChem BioAssay AID1347075 (National Center for Advancing Translational Sciences (NCATS), 2019).
Among all 400,000 compounds or so, about 5,500 (1.4%) were called active. Inconclusive results (about 9%) are left out. Many of the other results were omitted from the sample, so actives are more common in it than they were. A number with no mark means an inactive call. Calls follow the shape of the dose curve; as a rule, active = well fitted cell-killing curve with a large enough effect; inconclusive = small, poorly fitted or top-dose-only effect, or effect the other way; inactive = flat fitted curve, though single readings scatter.

Assay: qHTS assay for MDR1-selective chemotherapeutics: Primary screen using the parental adenocarcinoma cell KB-3-1; also: nearly all actives have a fitted effect of over 60% in size
Details: KB-3-1 viability, CellTiter-Glo ATP luminescence, 72 h; series mostly up to 46.1 µM; activity change, negative = cytotoxic: at the top concentration
In short: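 Luminescent ATP read-out (CellTiter-Glo) measures survival of drug-naive KB-3-1 cells after 72 h compound exposure at 37 °C. Titration series was screened from lowest to highest concentration, with DMSO vehicle plates as background controls.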
% is scaled to controls: 0 for no effect and ±100 for the full control effect; potency is read from the fitted curve at half-maximal effect.

Row | SMILES | activity change, negative = cytotoxic [%] | Potency
1 | O=C(Oc1ccc(-c2nc(-c3ccccn3)no2)cc1)c1ccccc1 |  | 7.31 µM (active)
2 | Cn1c(=O)c2c(ncn2CC(=O)Nc2cccc(C(F)(F)F)c2)n(C)c1=O | -2.81 | 
3 | COc1ccccc1Cn1c(CO)nc2ccccc21 | -2.97 | 
4 | CCS(=O)(=O)N1CCc2cc(C(=O)N3CCN(c4ccccc4OC)CC3)ccc21 |  | 14.6 µM (active)
5 | Cn1nc(-c2ccccc2)c(-c2nc(-c3ccc(Cl)cc3)no2)c1Cl | 3.44 | 
6 | COc1ccc(NC(=O)COC(=O)C2COc3ccccc3O2)cc1 (stereo not drawn) | 2.9 | 
7 | CCc1c(C)nc2c(-c3ccccc3)c(C)nn2c1Nc1ccc(NC(C)=O)cc1 | -2.98 | 
8 | CCOC(=O)c1c(C)[nH]c(C(=O)COc2ccc3c(c2)OCO3)c1C | 6.21 | 
9 | COc1ccc(C(=O)/C=C/Nc2ccccn2)cc1 | -7.94 | 
10 | CCC(=O)N1CCc2cc(S(=O)(=O)NC(C(=O)Nc3ccc(C(C)=O)cc3)C(C)C)ccc21 (stereo not drawn) | 17.2 | 
11 | CSc1ccc(CCNC(=O)c2cc(C)nc3c2c(C)nn3-c2cccc(F)c2)cc1 | 1.14 | 
12 | C=CCn1c(SCC(=O)NCCCO)nc2sc3c(c2c1=O)CCC3 | 2.97 | 
13 | CCc1ccc2oc(-c3ccc(C)c(NC(=O)/C=C/c4ccco4)c3)nc2c1 | 4.52 | 
14 | Cc1ccc(NC(=O)Nc2sc3nc4n(c(=O)c3c2C)CCC(C)CC4)c(Cl)c1 (stereo not drawn) | -1.46 | 
15 | Cc1cccc(OCCSc2nc3ccccc3n2CC(=O)N2CCCCC2)c1C | -3.81 | 
16 | O=c1c2cc(Br)ccc2nc(-c2cccc(Cl)c2)n1O |  | 9.2 µM (active)
17 | Cc1cccn2c(=O)c3cc(C(=O)NC(C)c4ccccc4)c(=N)n(CCCO)c3nc12 (stereo not drawn) | -1.69 | 
18 | NC(=O)C1(N2CCCCC2)CCN(C(=S)Nc2ccc(Cl)cc2)CC1 |  | 11.6 µM (active)
19 | O=C(O)c1ccc(CSc2nc3cccnc3n2Cc2cccc(F)c2)cc1 | 5.86 | 
20 | CC1CCCCC1NC(=O)COc1ccc(C#N)cc1 (stereo not drawn) | -9.11 | 
21 | CCOc1ccccc1NC(=S)N1CCN(c2cccc(C)c2C)CC1 | -9.07 | 

Row | SMILES | activity change, negative = cytotoxic [%] | Potency
22 | CCOc1ccc(N(CC(=O)OC)S(=O)(=O)c2c(C)noc2C)cc1 | 7.88 | 
23 | CCCc1nc2scc(-c3ccc(C)cc3)c2c(=O)n1N | -2.91 | 
24 | Cc1cccc(NC(=S)N2CCC(C(=O)c3ccc(F)cc3)CC2)c1 | -11.4 | 
25 | O=C(NCc1ccccc1)C(=O)NCC(c1ccco1)S(=O)(=O)c1ccc(Cl)cc1 (stereo not drawn) | -21.5 | 
26 | Cc1cc(=O)oc2cc(OC(C)C(=O)NCCc3ccc(S(N)(=O)=O)cc3)ccc12 (stereo not drawn) | 9.37 | 
27 | COc1cccc(NC(=O)CSc2cc(=O)n(C)c3ccc(Cl)cc23)c1 | -2.78 | 
28 | Cc1ccc(F)cc1NC(=O)CCSc1nc(-c2ccco2)cc(C(F)(F)F)n1 | 20 | 
29 | CCc1ccc(N(CC)C(=O)CCn2cnc3onc(-c4ccc(F)cc4)c3c2=O)cc1 | 1.49 | 
30 | Cc1ccc(CNC(=O)CSc2c(C)cnc3c2c(=O)n(C)c(=O)n3C)cc1 | 7.68 | 
31 | O=C(Nc1ccccc1N1CCN(C(=O)c2ccccc2)CC1)c1ccco1 | 5.81 | 
32 | COc1ccc(C2CC(=O)Nc3c2c(=O)nc2c(C)cccn32)cc1OC (stereo not drawn) | -2.5 | 
33 | O=C(Nc1cc(-c2nc3ccccc3o2)ccc1Cl)c1cc([N+](=O)[O-])ccc1N1CCOCC1 | -0.615 | 
34 | N#Cc1nc(/C=C/c2ccc(F)cc2)oc1NCc1ccc(F)cc1 | 2.53 | 
35 | Cc1ccc(S(=O)(=O)N2CCN(C)CC2)cc1 | 0.612 | 
36 | CCS(=O)(=O)N1CCc2cc(C(=O)NCc3ccc(OC)cc3)ccc21 | 0.614 | 
37 | CCOc1[nH]n(-c2ccc(Cl)cc2)c(=O)c1C=Nc1ccc(O)cc1 |  | 18.4 µM (active)
38 | CCOCCC(=O)Nc1ccc2c(c1)c(=O)n(C)n2-c1ccc2ccccc2c1 |  | 3.66 µM (active)
39 | CCc1ccc(C(=O)CC2(O)C(=O)N(CCc3ccccc3)c3ccc(Br)cc32)cc1 (stereo not drawn) | 6.28 | 
40 | COc1ccccc1NS(=O)(=O)c1ccc(C(=O)N2CCN(c3ccccc3O)CC2)cc1 | 1.02 | 
41 | CCOC(=O)c1ccc(NC(=O)c2c(NCc3cccc(OC)c3)sc3c2CCC3)cc1 |  | inactive
42 | O=S(=O)(CCc1nc2ccccc2o1)c1ccc(Cl)cc1 | 7.92 | 

Row | SMILES | activity change, negative = cytotoxic [%] | Potency
43 | O=C(NCc1ccc2c(c1)CCN2C(=O)c1ccccc1)c1ccccc1 | 4.06 | 
44 | CC(=O)Nc1cccc(-c2ccnc3c2CC(C)(C(=O)NCc2ccco2)O3)c1 (stereo not drawn) | -6.09 | 
45 | CCOC(=O)c1cc(-c2sc(NC(=O)c3ccccc3)nc2C)n(CCO)n1 | -1.47 | 
46 | O=[N+]([O-])c1ccc(NS(=O)(=O)c2ccccc2)c(Cl)c1 |  | 16.4 µM (active)
47 | Cc1ccc(Nc2nc(-c3ccc(O)cc3O)cs2)nc1 |  | 20.6 µM (active)
48 | Cc1ccc(Cn2c(C)c3cnn(CC(=O)NCc4ccccn4)c(=O)c3c2C)cc1 | -23.7 | 
49 | CC(Nc1nc(N2CCCC2)nc2ccccc12)c1ccccc1 (stereo not drawn) |  | 16.4 µM (active)
50 | CCc1cnc2c(c1SCC(=O)c1ccccc1)c(=O)n(C)c(=O)n2C | 9.68 | 
51 | COc1cccc2cc(-c3nc(Cl)c4c5c(sc4n3)CC(C)CC5)c(=O)oc12 (stereo not drawn) | 0.732 | 
52 | COc1ccccc1NC(=O)C(=O)c1cc(C)n(-c2ccccc2F)c1C | -19.3 | 
53 | Cc1c(-c2nsc(NC(=O)c3cccc(Cl)c3)n2)nnn1-c1ccccc1C(F)(F)F |  | 23.1 µM (active)
54 | CCOc1cc(NC(=O)CCl)c(OCC)cc1NC(C)=O |  | 18.4 µM (active)
55 | O=C(Nc1ccccc1Cl)N1CCC(CN2CCCCC2)CC1 | -2.06 | 
56 | O=C(Nc1ccc2nc(SCC(=O)N3CCc4ccccc43)sc2c1)c1ccccc1F | 9.11 | 
57 | Cc1ccccc1CN1CCC(CNC(=O)c2cc3ccc4cccnc4c3[nH]2)CC1 | -15.7 | 
58 | CCOC(=O)Cc1ccc(NC(=O)Nc2c[nH]c(=O)[nH]c2=O)cc1 | 8.46 | 
59 | CCN(CC)c1ccc(NS(=O)(=O)c2cc(-c3cc(C)no3)ccc2C)c(C)c1 | -19.5 | 
60 | c1ccc(Cc2cc[n+](Cc3ccccc3)cc2)cc1 |  | 18.4 µM (active)
61 | Fc1ccc(C(Nc2ccc(Cl)c(C(F)(F)F)c2)c2nnc(-c3ccccc3)o2)cc1 (stereo not drawn) | -5.25 | 
62 | COc1ccc(NC(=O)CCN2CCN(CCO)CC2)cc1 | 10.1 | 
63 | COc1ccc(Cl)cc1NC(=O)C1CC(=O)N(c2ccc(F)cc2)C1 (stereo not drawn) | 0.372 | 
